Assay outcomes: PubChem BioAssay, Broad Institute
miR122 inh – miR-122 suppressors via Renilla sensor increase, primary screen, cell-based, Huh7 psiCHECK-miR122, Renilla luciferase, single point; 48 h; AID 623901, 2012; activation, % at 12.5 µM; 340,000 compounds, 0.14% hits;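 active means mean activation of 30% or more, with every replicate also reaching 30%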;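 further: 0% = median of neutral control wells and 100% = median of positive control wells; higher luciferase signal means stronger suppression of miR-122 activity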
* marks the source's active call; other numbers are inactive results. The sample as a whole holds a higher share of hits than the screen did.

SMILES	miR122 inh
CCN(CC)S(=O)(=O)c1ccc(C)c(NCC(=O)Nc2ccc(C#N)c(Cl)c2)c1	-119
CN=C1CN(O)C(c2ccccc2)c2cc(Cl)ccc2N1 (stereo not drawn)	-111
CN1CCN(c2ccc([N+](=O)[O-])c3no[n+]([O-])c23)CC1	35*
c1ccc(-c2cc(-c3ccccc3)[n+](-c3ccccc3)c(-c3ccccc3)c2)cc1	59*
CC(C)C(NC(=O)C(C(C)C)N(C)C)C(=O)N(C)C(C(=O)N1CCCC1C(=O)N1CCCC1C(=O)NCc1ccccc1)C(C)C (stereo not drawn)	-95
CC12CCC3C(CCC4(O)CC(O)CCC34C=O)C1(O)CCC2C1=CC(=O)OC1 (stereo not drawn)	-96
